From PubChem BioAssay AID651815 (National Center for Advancing Translational Sciences (NCATS), 2012)
The whole screen tested about 2,100 compounds, of which about 1,100 (52%) were called active. Another 29% or so got no clear call; they are omitted. Calls come from the whole dose curve; as a rule, active = well fitted inhibition curve with a large enough effect; inconclusive = small, poorly fitted or top-dose-only effect; inactive = no such curve, though single readings can be large or run the other way. So high a share suggests a set chosen from earlier hits. Some of the results follow.
Note: nearly all actives have a fitted effect of over 65% in size.
Potency is the fitted concentration of half-maximal effect.

The molecules below were run against DNA dC->dU-editing enzyme APOBEC-3F (Homo sapiens) (UniProt Q8IUX4) (assay: qHTS for inhibitors of Vif-A3F interactions: Cherry picks counterscreen). Conditions: HeLa A3F-eYFP/Vif cells, eYFP fluorescence, 24 h; series mostly up to 46.1 µM.
Sequence of DNA dC->dU-editing enzyme APOBEC-3F (Homo sapiens) (Q8IUX4 whole entry, looked up): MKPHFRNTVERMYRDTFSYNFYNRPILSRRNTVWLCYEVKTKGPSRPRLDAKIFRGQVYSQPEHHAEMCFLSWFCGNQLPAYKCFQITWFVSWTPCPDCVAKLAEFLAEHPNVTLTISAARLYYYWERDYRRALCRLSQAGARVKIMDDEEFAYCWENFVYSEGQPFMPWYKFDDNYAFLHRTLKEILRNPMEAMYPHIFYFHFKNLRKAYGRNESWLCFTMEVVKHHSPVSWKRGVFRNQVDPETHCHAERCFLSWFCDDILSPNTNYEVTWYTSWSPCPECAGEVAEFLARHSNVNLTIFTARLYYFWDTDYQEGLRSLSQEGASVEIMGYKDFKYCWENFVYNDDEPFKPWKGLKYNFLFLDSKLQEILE
Summary of the method: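 HeLa cells stably expressing A3F-eYFP and Vif, cultured overnight, then treated 24 h at 37 degrees C with compounds at several concentrations; yellow fluorescence (488 nm Ex/500-530 nm Em) imaged on Acumen; MG132 positive control.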
For COc1ccc2c(C)cc(SCC(=O)N(C)C3CCS(=O)(=O)C3)nc2c1 (stereo unspecified), the Potency was “inactive”. In the case of C1=Cc2ccccc2/C1=C\c1cc2c3c(c1)CCCN3CCC2, the Potency is reported as 16.4 µM (active). In the case of CN(C)C(=O)c1cccc(-c2cnc3c(NC=O)cc(-c4ccccc4F)cn23)c1, the Potency is reported as “inactive”. With COc1cc(/C=C2/SC(=S)N(CCC(=O)Nc3ccccc3)C2=O)cc(OC)c1OC the Potency was 23.1 µM (active). With CC(=O)N1CCc2nc3sc(C(=O)c4ccc(F)cc4)c(N)c3c(C(F)(F)F)c2C1 the Potency was 18.4 µM (active). With c1ccc(N=NC2=NN(c3ccccc3)CS2)cc1 the Potency was “inactive”. For C=CCOC(=O)C1=C(C)NC(C)=C(C(=O)OCC=C)C1c1cn(-c2ccccc2)nc1-c1ccco1, the Potency was “inactive”. COc1ccc2o/c(=N/NC(=O)c3cccs3)c(C(N)=O)cc2c1 was tested, and the Potency was 7.04 µM (active). With CC(C)c1ccc(NC(=O)Nc2cnccn2)cc1 the Potency was 17.7 µM (active). For N#CC1=C(N)Oc2ccc3ccc(O)cc3c2C1c1ccsc1 (stereo unspecified), the Potency was “inactive”. With Cc1ccccc1NCC(=O)N=Nc1c(O)[nH]c2ccc([N+](=O)[O-])cc12 the Potency was “inactive”. In the case of Cc1ccc(NC(=S)N=Nc2c(O)n(C)c3ccc(S(=O)(=O)N4CCOCC4)cc23)cc1, the Potency is reported as “inactive”. With COc1ccccc1NC1=NC(c2ccc(Cl)cc2)N=C(N)N1 (stereo unspecified) the Potency was 12.5 µM (active). O=C(N/N=C/c1cccc2ccccc12)c1cc2ccccc2o1 was tested, and the Potency was 7.9 µM (active). N#C/C(=C/c1ccc(N2CCOCC2)o1)C(=O)NC1CCCCC1 was tested, and the Potency was 18.4 µM (active). In the case of CCC1CCCCN1CCCNC(=O)c1ccc2c(c1)N(Cc1ccccc1F)C(=O)c1ccccc1S2(=O)=O (stereo unspecified), the Potency is reported as 4.11 µM (active). With CCC(=Nc1ccccc1O)C1=C(O)CC(c2ccccc2)CC1=O (stereo unspecified) the Potency was “inactive”. With COc1ccc(C(=O)c2sc3nc(C)cc(-c4cccs4)c3c2N)cc1 the Potency was 20.6 µM (active). In the case of COc1ccccc1Nc1cc2cc(Br)ccc2c(=O)[nH]1, the Potency is reported as 7.04 µM (active). COc1ccc(/C=N/NC(=O)c2cccnc2)cc1CSc1ccccn1 was tested, and the Potency was 3.14 µM (active). In the case of Cc1cc2oc3ccc(NCCCn4ccnc4)cc3c(=O)c2cc1C, the Potency is reported as “inactive”. For CCn1c(CNC(=O)C23CC4CC(CC(C4)C2)C3)nnc1SCC(=O)Nc1ccc(OC)cc1, the Potency was “inactive”. In the case of CCCCCCc1cc2cc(-c3nnc(-c4ccccc4OC)o3)c(=O)oc2cc1O, the Potency is reported as 1.98 µM (active). For Cc1[nH]c2ccccc2c1/C=C/c1cc[n+](C)cc1, the Potency was 6.27 µM (active). For COc1ccc(/C=N/NC(=O)c2cccnc2)cc1COc1ccc(NC(C)=O)cc1, the Potency was 12.5 µM (active). In the case of CN(C)c1ccc(/C=C/c2cc(/C=C/c3ccc(N(C)C)cc3)c3ccccc3n2)cc1, the Potency is reported as 5.17 µM (active). With O=C1c2ccccc2C(=O)c2cc(N3CCCCC3)ccc21 the Potency was 7.04 µM (active). Cc1cc(C)c2nc(SCC(=O)N3CC(=O)Nc4ccccc43)c(C#N)cc2c1 was tested, and the Potency was 3.14 µM (active). CCOc1cc(C(=O)NN=C2CCCC2)cc(OCC)c1OCC was tested, and the Potency was “inactive”. For COc1ccccc1N1N=C(c2ccc([N+](=O)[O-])cc2)CC1c1ccccc1 (stereo unspecified), the Potency was 1.12 µM (active). Cc1ccc(C)c(N2CCN(C(=O)c3cccn4c(=O)c5sccc5nc34)CC2)c1 was tested, and the Potency was 15.8 µM (active). With CCOC1=C/C(=C/c2c(N)n3nc(-c4ccccc4)sc3nc2=O)C=CC1=O the Potency was “inactive”. CCCOc1cc(N(CC)CC)ccc1/C=C(/C#N)c1nc2ccc(C)cc2[nH]1 was tested, and the Potency was “inactive”. In the case of CCN(CC)C(=O)Cn1c(C)c(/C=C/c2cc[n+](C)cc2)c2ccccc21, the Potency is reported as 7.9 µM (active). O=C(Cn1cnc2c(cnn2-c2ccc(F)cc2)c1=O)NCc1ccco1 was tested, and the Potency was 9.94 µM (active). For COCCN1C(=O)/C(=C/c2ccc(N3CCCC3)cc2C)SC1=S, the Potency was 2.91 µM (active). For COc1ccc(C2=NOC(C(=O)NCc3ccc(F)cc3)C2)cc1OC (stereo unspecified), the Potency was 5.59 µM (active). CC12CC3CC(C)(C1)CC(C(=O)NC(=S)N1CCOCC1)(C3)C2 was tested, and the Potency was “inactive”. With COc1cc(/C=C(\C#N)c2nc3ccc(C)cc3[nH]2)ccc1OC(C)C the Potency was 20.6 µM (active). In the case of CC1=Nc2ccc(C)cc2/C1=C/c1c(N)n2oc(C)cc2nc1=O, the Potency is reported as 20.6 µM (active). With CCN(CC)c1ccc(/C=C(/C#N)c2nc3ccccc3[nH]2)c(OC(C)C)c1 the Potency was 0.366 µM (active). With COC(=O)c1ccc(Oc2cc(C)nc(SC)n2)cc1 the Potency was 2.8 µM (active). With O=C(NCc1ccc2c(c1)OCO2)c1cc([N+](=O)[O-])ccc1N1CCOCC1 the Potency was 4.98 µM (active). For Cc1sc2nc(CSCC(=O)Nc3ccccc3C#N)[nH]c(=O)c2c1C, the Potency was “inactive”. O=C1/C(=C/c2c[nH]c3ccccc23)CCC/C1=C\c1c[nH]c2ccccc12 was tested, and the Potency was 23.1 µM (active). With Cc1ccc(CN(C(=O)c2ccccc2F)c2ccccn2)o1 the Potency was “inactive”. In the case of COc1cc(/C=C(\C#N)c2nc3ccccc3s2)ccc1OCC(=O)Nc1ccccc1, the Potency is reported as 15.8 µM (active). CC(C)N1CCc2c(sc(NC(=O)c3ccc(S(=O)(=O)N4CCOCC4)cc3)c2C#N)C1 was tested, and the Potency was 20.6 µM (active). COCCOC(=O)c1[nH]c2c(c1C)C(=O)CC(c1ccccc1)C2 (stereo unspecified) was tested, and the Potency was 1.77 µM (active). With Cc1cc(C)c2nccc(/C=C/c3ccc(N(C)C)cc3)c2c1 the Potency was 13 µM (active). In the case of CCCc1nc2c(C)cc(Br)cn2c1Cc1ccccc1, the Potency is reported as “inactive”. With CN(C)c1ccc(/C=C/c2cnnc3ccccc23)cc1 the Potency was 20.6 µM (active). For Cc1ccc2nc3sc(C(=O)N4CCCc5ccccc54)c(N)c3cc2c1, the Potency was 12.5 µM (active). With O=C(NC1CC1)c1cccc2c1C(=O)c1ccc(N3CCC(Cc4ccccc4)CC3)cc1S2(=O)=O the Potency was 18.4 µM (active). For N=C1S/C(=C\c2ccc(-c3cccc(Cl)c3)o2)C(=O)N1c1nccs1, the Potency was 18.4 µM (active). CCN(CC)c1nc(C=Cc2ccc(N(C)C)cc2)c2nccnc2n1 was tested, and the Potency was 0.58 µM (active). COc1cc2c3nnc(-c4ccccc4)c-3cn(Cc3ccccc3F)c2cc1OC was tested, and the Potency was 3.66 µM (active). For COc1ccc(-c2cc(-c3cccs3)nc3sc(C#N)c(N)c23)cc1, the Potency was “inactive”. In the case of Cc1ccc(C(=O)NN(C)c2nc3ccccc3nc2C(F)(F)F)cc1, the Potency is reported as 2.8 µM (active). For N#Cc1c(Nc2ccccc2)[n+]([O-])c2ccc(Cl)cc2[n+]1[O-], the Potency was “inactive”. With CCCn1nc(C(=O)N2CC(=O)Nc3ccccc32)c2ccccc2c1=O the Potency was 11.2 µM (active).
